The supplement of paper PMC3334620
Whole data set: some 33,000 sequences, median “E-score (-0.5 to 0.5)” near -0.0034, cut for the highest 2% near 0.25. The sample holds the highest values, similar sequences and a random draw of the others, so the mix is not that of the screen.

Target: T1, Yap3 (UniProt P38749)
T1 sequence: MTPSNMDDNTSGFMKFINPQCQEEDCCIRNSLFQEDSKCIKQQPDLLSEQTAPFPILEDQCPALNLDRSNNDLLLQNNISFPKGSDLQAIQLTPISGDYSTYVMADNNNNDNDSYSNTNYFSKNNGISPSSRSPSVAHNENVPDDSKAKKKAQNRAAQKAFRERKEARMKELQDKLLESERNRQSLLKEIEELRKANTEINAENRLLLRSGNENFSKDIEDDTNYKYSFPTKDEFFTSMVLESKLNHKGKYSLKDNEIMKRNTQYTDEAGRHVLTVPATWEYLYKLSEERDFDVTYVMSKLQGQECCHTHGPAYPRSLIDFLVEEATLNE
Assay: PBM E-score (8-mer binding enrichment) (E-score (-0.5 to 0.5)); higher = stronger / more preferred TF binding
Conditions: protein concentration: 100 nM; construct: GST-full length
Experimental: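 Universal 'all 10-mer' protein binding microarrays (Agilent AMADID 015681) probed with GST-tagged S. cerevisiae TFs (full-length or DBD) made by in vitro transcription/translation (PURExpress), about 100-200 nM. Bound TF was detected with fluorescent anti-GST. Each ungapped 8-mer (which stands for itself and its reverse complement) is scored by the PBM enrichment score (E-score), a modified Wilcoxon-Mann-Whitney statistic from -0.5 to +0.5, computed with the Universal PBM Analysis Suite. Scale: above 0.35 generally sequence-specific binding.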

Sequence | PBM E-score
GATAATAA | 0.113
AGCAACGA | 0.117
AAAAATAT | 0.342
ACGACCTG | -0.18
AAATTAAC | 0.136
GAATCAAA | 0.0372
TACAGCTA | -0.115
AAATGGAA | 0.0788
GGTAAATA | 0.111
GAAATCCA | 0.0886
ATTTATTA | 0.277
ACTAACAC | 0.125
ATAAAATC | 0.207
AAATTTCC | 0.125
CTACTTCA | -0.0894
ATAATGTA | 0.292
ATTACAGC | -0.046
ACCAATAG | -0.0827
AGTAATCA | 0.117
TCACTAAA | 0.121
TCTCAGCA | 0.0139
AGCGAGAA | -0.0207
CGCGTAAA | 0.255
ATAAAGAA | 0.26
GATATTAC | 0.371

Sequence | PBM E-score
CTTTACGA | -0.0493
CCGCCTAA | -0.155
ATTTAGTA | 0.289
ATCAGCTC | 0.00619
CATGTAAG | 0.155
CATAAAGG | 0.00277
CTTAGTAA | 0.429
AGCCAACG | 0.0109
ATAATTAC | 0.333
GTATTATA | 0.329
CATAGGCA | -0.0267
ATTATAAA | 0.231
CTATATTA | 0.325
CCGCAAAA | 0.076
AAAAATAG | 0.225
AAATTACC | 0.235
CCAAGACG | -0.148
CTCGCTGC | -0.0528
TAACCTTA | -0.0831
GACGAAAA | 0.264
GATATGAA | 0.214
CAGGTGGG | -0.0568
ATTTTATG | 0.21
CCATATGA | 0.00159
ATTACGGA | 0.295

Sequence | PBM E-score
AAAATGAA | 0.208
CGAATCGA | 0.301
GGCTTATA | -0.00779
GAAGACGC | -0.0463
GCTCACAA | 0.0362
AGCATTCG | -0.106
CCCATTAA | -0.108
ACTTTACC | 0.149
AATCCGGC | 0.0559
CTTAAATA | 0.092
CGTCGCAG | -0.0218
ATCTCTGC | 0.0777
CGTGGTCA | -0.112
GGGAAAAC | 0.0844
CCAATGCC | -0.162
GATTAATA | 0.367
ACCTAATA | 0.274
CTACGTAA | 0.135
CACGGATA | 0.291
ACACCATA | 0.164
GCAAAAGC | 0.0339
ATTATTTG | 0.197
GATACTGA | 0.0116
ACCCGCAG | -0.0808
AGCATATA | 0.0558

Sequence | PBM E-score
ACATTACG | 0.286
AGATTAAT | 0.194
AGAATTTA | 0.276
GACTGTCC | -0.203
ATATGGAG | 0.264
AGCCCACA | -0.117
ACTCTGCC | -0.104
CATGCACC | -0.191
CATTATTA | 0.334
ACCTGAAG | 0.00792
ATAAAACG | 0.206
ATTAAATA | 0.268
GGACCGGA | -0.112
TAATGATA | 0.239
GGACAGCA | -0.0442
ACAATTAG | -0.0417
CGCTGTCA | -0.151
GCGGCCTA | -0.0845
ATTTAACG | 0.204
AACTAATA | 0.342
TTATGAAA | 0.204
AGACTATC | 0.0563
ACCACTCG | 0.0759
AACTAGCT | -0.0564
CAGTAAGC | 0.0593

Sequence | PBM E-score
ATTGAAAA | 0.266
AACGACAT | 0.202
GATAAAAA | 0.192
AATAATCG | 0.107
AACAATAA | 0.179
AATTACCC | 0.107
ATGAATGG | 0.268
CAAACTGC | 0.0735
ATTACACG | 0.0795
ATACAAGG | 0.145
CCGCGAGG | -0.0632
ACGTATTA | 0.282
GCGCGCGA | 0.121
TTAGTCAA | 0.27
ACATCTTC | 0.0249
ATTGTTAG | 0.153
CAACCGCC | -0.103
ATTATTAA | 0.378
CAAGCAAA | 0.00556
AGATTATG | 0.129
AGACATAT | 0.185
ATCACGTC | 0.16
GATGGAGC | -0.108
ACTAATTG | 0.167
AAAGACAA | 0.261

Sequence | PBM E-score
ATTCACAG | 0.0188
AAGCGCTC | -0.0695
AATACAAA | 0.259
AATCAGAA | 0.0468
CATTTATA | 0.215
AAACGGGA | 0.12
CTTACTAC | 0.211
GTACGTCA | 0.267
GTTATGTA | 0.151
AAATTATA | 0.249
ACTAATTC | 0.178
GGCTACGA | -0.0605
CCGCCTGC | -0.278
AATATAAT | 0.179
GAACGGTA | 0.083
AATCTGCG | -0.0221
TAGTTCCA | 0.14
AAGCGCTA | 0.0946
AATGCTCT | -0.0877
CTATGGGC | -0.0642
AGCCAGGA | -0.0633
ACTATTAG | 0.136
AAACGTAT | 0.145
CTTCTGAA | 0.0313
ATGATTTA | 0.202

Sequence | PBM E-score
GATATATC | 0.133
CTTATCTC | 0.0941
GAATATAA | 0.195
CTAGAGAG | -0.139
AAAGGTAA | 0.0127
ACAATACA | 0.0763
AACAACTA | 0.0618
GGCAGTCA | -0.11
AGGAATAA | 0.156
AATGAGTA | 0.33
ACAGAGGA | -0.00698
ATATGAGA | 0.196
GATTCAAA | 0.0843
AAAAACTC | 0.072
ACAAAAAC | 0.143
ATAAAATG | 0.276
CCCCATCC | -0.233
ATTCACAA | 0.294
AACTATAA | 0.186
AAGGTTCC | -0.0546
ATCATAAA | 0.193
GACAACAC | 0.00619
ATTAATTA | 0.241
